Values joined by “and” are separate entries in the source; they are usually repeats but may differ in a detail not shown here. Equal entries are not always repeated. Results filed as inconclusive are left out. Entries that show only a call come without a potency. Active and inactive are the calls of the source. Unless noted, the call rests on the fitted dose curve; in most records, active means well fitted curve in the direction sought with a large enough effect in the repeat runs; inconclusive means weak or mixed curves; inactive means no such curve, though single readings can be large; an effect the other way counts as inactive or inconclusive.
Columns and labels:
[1] = qHTS assay to identify small molecule antagonists of the estrogen receptor alpha (ER-alpha) signaling pathway using the BG1 cell line in the presence of 0.1 nM 17-beta-estradiol - cell viability counter screen (AID 1259241); further: nearly all actives have a fitted effect of over 40% in size
Method in brief: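 Following 5 days in phenol red-free medium with charcoal-stripped serum, VM7Luc4E2 cells received test compounds alongside 0.1 nM 17beta-estradiol (final) at 37C for 22 hr. Live cells were then quantified via protease-substrate fluorescence.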

[2] = target: Androgen receptor (Homo sapiens) (UniProt P10275); assay: qHTS assay to identify small molecule antagonists of the androgen receptor (AR) signaling pathway using the MDA cell line in the presence of 0.5 nM R1881 (AID 1259243); further: potency means the concentration at half of the fitted maximal effect; nearly all actives have a fitted effect of over 50% in size
Sequence of Androgen receptor (Homo sapiens) (P10275 whole entry, looked up): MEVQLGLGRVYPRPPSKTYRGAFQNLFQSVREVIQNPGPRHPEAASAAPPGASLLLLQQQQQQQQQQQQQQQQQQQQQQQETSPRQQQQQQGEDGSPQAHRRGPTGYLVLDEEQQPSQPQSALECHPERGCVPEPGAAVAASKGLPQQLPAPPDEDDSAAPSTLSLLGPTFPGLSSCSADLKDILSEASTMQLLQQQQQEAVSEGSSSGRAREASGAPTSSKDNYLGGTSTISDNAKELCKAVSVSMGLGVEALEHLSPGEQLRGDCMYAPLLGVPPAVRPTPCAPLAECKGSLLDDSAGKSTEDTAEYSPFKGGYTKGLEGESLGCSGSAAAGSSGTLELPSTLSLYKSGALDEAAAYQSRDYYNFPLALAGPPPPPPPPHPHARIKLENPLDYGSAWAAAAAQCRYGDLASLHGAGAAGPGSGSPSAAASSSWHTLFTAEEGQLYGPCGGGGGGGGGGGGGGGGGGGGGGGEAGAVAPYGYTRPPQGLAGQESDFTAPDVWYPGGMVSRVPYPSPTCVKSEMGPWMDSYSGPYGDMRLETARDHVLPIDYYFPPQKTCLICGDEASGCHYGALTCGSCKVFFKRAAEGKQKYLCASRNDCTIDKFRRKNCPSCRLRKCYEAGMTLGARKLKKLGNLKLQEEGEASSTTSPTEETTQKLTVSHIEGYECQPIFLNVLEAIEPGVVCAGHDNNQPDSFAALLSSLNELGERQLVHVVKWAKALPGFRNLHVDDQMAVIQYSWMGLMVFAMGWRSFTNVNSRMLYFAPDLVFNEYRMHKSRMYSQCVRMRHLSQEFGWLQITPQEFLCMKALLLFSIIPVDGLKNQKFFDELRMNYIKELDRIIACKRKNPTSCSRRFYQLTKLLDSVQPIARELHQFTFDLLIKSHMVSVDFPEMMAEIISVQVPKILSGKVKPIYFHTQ
Method in brief: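 MDA-kb2, MMTV-luc (AR/GR elements); 3,000 cells/well; cpd + 0.5 nM R1881 final; 16 hr 37C, 0% CO2; ONE-Glo 30 min RT; luminescence.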

[3] = target: Estrogen receptor (Homo sapiens) (UniProt P03372); assay: qHTS assay to identify small molecule antagonists of the estrogen receptor alpha (ER-alpha) signaling pathway using the BG1 cell line in the presence of 0.1 nM 17-beta-estradiol (AID 1259244); further: nearly all actives have a fitted effect of over 50% in size
Sequence of Estrogen receptor (Homo sapiens) (P03372 whole entry, looked up): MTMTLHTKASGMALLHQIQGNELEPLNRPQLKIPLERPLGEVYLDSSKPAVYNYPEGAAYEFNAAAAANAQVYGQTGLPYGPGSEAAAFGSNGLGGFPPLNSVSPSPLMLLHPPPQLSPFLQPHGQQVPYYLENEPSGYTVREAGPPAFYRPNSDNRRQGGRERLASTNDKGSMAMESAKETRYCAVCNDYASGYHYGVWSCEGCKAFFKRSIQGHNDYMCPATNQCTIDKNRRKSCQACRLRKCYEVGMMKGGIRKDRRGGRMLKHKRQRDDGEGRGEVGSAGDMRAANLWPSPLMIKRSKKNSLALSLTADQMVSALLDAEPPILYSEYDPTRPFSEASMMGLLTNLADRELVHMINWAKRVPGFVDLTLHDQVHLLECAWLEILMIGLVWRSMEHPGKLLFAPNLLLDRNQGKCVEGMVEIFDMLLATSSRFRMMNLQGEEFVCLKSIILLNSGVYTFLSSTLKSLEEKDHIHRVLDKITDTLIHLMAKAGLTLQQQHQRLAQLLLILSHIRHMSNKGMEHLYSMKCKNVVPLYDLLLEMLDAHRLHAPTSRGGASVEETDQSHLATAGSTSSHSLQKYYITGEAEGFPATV
Method in brief: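 Luminescence after ONE-Glo (30 min, room temperature) measured ERE-luciferase activity in VM7Luc4E2 cells treated 22 h with compound and 0.1 nM final 17beta-estradiol as stimulator.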

[4] = qHTS assay to identify small molecule HDAC inhibitors (AID 1259364);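 further: wild-type HCT-116 cells with endogenous class I/II HDAC activity; top concentration of the series differs between compounds; nearly all actives have a fitted effect of over 45% in size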
Method in brief: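 HCT-116 (wild type), 1,500 cells/well, overnight; compound 2 hr 37C 5% CO2; HDAC-Glo I/II reagent 30 min RT; luminescence readout.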

[5] = qHTS assay to identify small molecule HDAC inhibitors - cell viability counter screen (AID 1259365); further: series mostly up to about 92 µM; nearly all actives have a fitted effect of over 50% in size
Method in brief: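 HCT-116 wild-type, overnight attachment; 2hr drug exposure, 37C; CellTiter-Glo luminescent ATP readout after 30min RT.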

[6] = qHTS assay to identify small molecule agonists of the sonic hedgehog signaling (Shh) pathway - cell viability counter screen (AID 1259366); further: nearly all actives have a fitted effect of over 50% in size
Method in brief: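 Compounds in DMSO were pin-transferred onto 3T3 Gli1-Luc cells that had settled 4hr; plates then stood 24hr at 37C and 5% CO2. One hour before the end, CellTiter-Fluor was added and fluorescence recorded.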

[7] = qHTS assay to identify small molecule antagonists of the sonic hedgehog signaling (Shh) pathway - cell viability counter screen (AID 1259367); further: nearly all actives have a fitted effect of over 55% in size
Method in brief: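 Fluorescence read-out (CellTiter-Fluor, 1 hr at 37C) taken after 23 hr compound treatment of 3T3 Gli1-Luc cells stimulated with conditioned medium. Cells were seeded at 2,000 per well and pre-incubated 4 hr.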

[8] = qHTS assay to identify small molecule agonists of the sonic hedgehog signaling (Shh) pathway (AID 1259368; calls by dose curve;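 further: NIH/3T3-derived 3T3Gli1-Luc cells carrying a stable Gli1-driven firefly luciferase reporter; series mostly up to about 92 µM; nearly all actives have a fitted effect of over 15% in size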)
Method in brief: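 Read-out: firefly luciferase luminescence from a Gli1 response element reporter stably integrated in NIH/3T3-derived 3T3Gli1-Luc cells, measured 30 min at room temperature after reagent addition. Compound exposure lasted 24 hr at 37 C, 5% CO2.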

[9] = qHTS assay to identify small molecule antagonists of the sonic hedgehog signaling (Shh) pathway (AID 1259369; calls by dose curve; further: nearly all actives have a fitted effect of over 45% in size; further: potency means the concentration at half of the fitted maximal effect)
Method in brief: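 Luminescence readout: firefly Luc under Gli1 response element in 3T3Gli1-Luc cells (NIH/3T3 clone). Antagonist mode, stimulation by conditioned medium; compound exposure 24hr at 37 C, 5% CO2.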

[10] = target: Estrogen receptor beta (Homo sapiens) (UniProt Q92731); assay: qHTS assay to identify small molecule agonists of the estrogen receptor beta (ER-beta) signaling pathway (AID 1259377; active means well fitted activation curve with a large enough effect in the signal ratio in the repeat runs, not every such curve was filed as active; the % refers to the signal ratio)
Sequence of Estrogen receptor beta (Homo sapiens) (Q92731 whole entry, looked up): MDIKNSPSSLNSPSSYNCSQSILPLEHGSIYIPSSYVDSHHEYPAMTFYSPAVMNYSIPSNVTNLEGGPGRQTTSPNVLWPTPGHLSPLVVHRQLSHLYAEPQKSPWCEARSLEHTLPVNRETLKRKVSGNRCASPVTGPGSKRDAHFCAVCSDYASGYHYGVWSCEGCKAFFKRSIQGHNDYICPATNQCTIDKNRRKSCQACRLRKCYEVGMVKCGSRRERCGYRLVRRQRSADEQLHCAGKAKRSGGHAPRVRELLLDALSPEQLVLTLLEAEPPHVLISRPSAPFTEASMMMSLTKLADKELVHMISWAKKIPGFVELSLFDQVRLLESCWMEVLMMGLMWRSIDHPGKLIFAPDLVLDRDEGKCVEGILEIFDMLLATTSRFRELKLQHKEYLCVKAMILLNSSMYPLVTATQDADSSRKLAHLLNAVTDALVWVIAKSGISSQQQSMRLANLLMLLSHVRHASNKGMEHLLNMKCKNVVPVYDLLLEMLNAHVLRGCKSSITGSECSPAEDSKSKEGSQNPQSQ
Method in brief: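 qHTS in ER-beta-UAS-bla HEK293T cells: 6 hr settling, then 16 hr compound at 37C, then LiveBLAzer substrate 2 h at RT before fluorescence reading.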

[11] = qHTS assay to identify small molecule agonists of the androgen receptor (AR) signaling pathway in the presence of an antagonist - cell viability counter screen (AID 1259379);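 further: MDA-kb2 human breast cancer cells carrying an MMTV luciferase reporter; series mostly up to about 92 µM; nearly all actives have a fitted effect of over 25% in size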
Method in brief: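 Viability counter screen: CellTiter-Fluor fluorescence, measured in the same wells as the luciferase read-out. MDA-kb2 cells, 3,000/well, with nilutamide at 3.0uM final and compounds at 15 concentrations, 16 hr at 37C, 0% CO2.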

[12] = qHTS assay to identify small molecule agonists of the estrogen receptor beta (ER-beta) signaling pathway - cell viability counter screen (AID 1259380); further: nearly all actives have a fitted effect of over 30% in size
Method in brief: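 Luminescence read-out (CellTiter-Glo, 30 min, room temp) taken in the same wells as the beta-lactamase reporter assay; ER-beta-UAS-bla HEK293T cells exposed to DMSO-dissolved compounds for 16 hr at 37C in 2% charcoal-stripped FBS medium.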

[13] = target: Androgen receptor (Homo sapiens) (UniProt P10275); assay: qHTS assay to identify small molecule agonists of the androgen receptor (AR) signaling pathway in the presence of an antagonist (AID 1259381; calls by dose curve; further: nearly all actives have a fitted effect of over 15% in size)
Method in brief: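 Luciferase read-out (ONE-Glo, 30min room temperature) in MDA-kb2 MMTV-reporter cells; agonist mode run in presence of AR antagonist nilutamide, 3.0uM final. Compounds tested as 15-point series, 16hr exposure at 37C, 0% CO2.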

[14] = qHTS assay to identify small molecule antagonists of the estrogen receptor beta (ER-beta) signaling pathway - cell viability counter screen (AID 1259382); further: series mostly up to about 92 µM; nearly all actives have a fitted effect of over 55% in size
Method in brief: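 Luminescent ATP read-out (CellTiter-Glo, 30 min, RT) taken in the same wells as the bla reporter assay. HEK293T ER-beta-UAS-bla cells in 2% charcoal-stripped FBS were exposed to compounds with 1nM E2 for 16 hr at 37C.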

[15] = target: Estrogen receptor (Homo sapiens) (UniProt P03372); assay: qHTS assay to identify small molecule agonists of the estrogen receptor alpha (ER-alpha) signaling pathway in the presence of an antagonist (AID 1259383; calls by dose curve; further: top concentration of the series differs between compounds; nearly all actives have a fitted effect of over 15% in size)
Method in brief: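 Luciferase luminescence (ONE-Glo, 30min at room temperature) measured in VM7Luc4E2 cells after 22hr compound exposure at 15 concentrations, with 10.0nM ICI-182,780 final present; cells express endogenous ER-alpha and carry four EREs upstream of luciferase.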

[16] = target: Thyrotropin receptor (Homo sapiens) (UniProt P16473); assay: qHTS assay to identify small molecule antagonists of the thyroid stimulating hormone receptor (TSHR) signaling pathway (AID 1259385; calls by dose curve; further: nearly all actives have a fitted effect of over 20% in size)
Sequence of Thyrotropin receptor (Homo sapiens) (P16473 whole entry, looked up): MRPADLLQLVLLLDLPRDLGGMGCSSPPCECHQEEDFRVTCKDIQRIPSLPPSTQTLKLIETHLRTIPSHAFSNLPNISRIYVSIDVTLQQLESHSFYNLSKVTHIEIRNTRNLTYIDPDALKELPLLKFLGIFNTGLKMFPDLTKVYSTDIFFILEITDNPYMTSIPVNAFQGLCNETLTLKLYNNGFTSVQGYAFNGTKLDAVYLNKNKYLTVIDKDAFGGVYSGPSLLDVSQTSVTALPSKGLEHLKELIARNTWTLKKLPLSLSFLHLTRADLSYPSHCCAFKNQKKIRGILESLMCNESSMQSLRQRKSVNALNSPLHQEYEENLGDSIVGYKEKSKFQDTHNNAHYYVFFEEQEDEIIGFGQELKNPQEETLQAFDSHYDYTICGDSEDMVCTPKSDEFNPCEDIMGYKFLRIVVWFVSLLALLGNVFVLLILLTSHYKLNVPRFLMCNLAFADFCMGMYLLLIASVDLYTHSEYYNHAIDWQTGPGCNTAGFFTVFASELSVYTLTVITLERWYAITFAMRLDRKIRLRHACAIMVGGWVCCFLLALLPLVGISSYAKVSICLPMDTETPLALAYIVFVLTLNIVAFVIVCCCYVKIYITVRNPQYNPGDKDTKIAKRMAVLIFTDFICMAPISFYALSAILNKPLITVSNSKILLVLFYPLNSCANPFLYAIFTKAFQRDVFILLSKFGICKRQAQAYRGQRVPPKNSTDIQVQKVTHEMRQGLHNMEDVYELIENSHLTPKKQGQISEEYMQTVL
Method in brief: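 TSHR-HEK293 cells (800/well) plated 18 h, then compounds with Ro20-1724 and TSH at 1.5 ng/mL final, 30 min at room temperature. cAMP quantified by HTRF (cAMP-d2/anti-cAMP-cryptate, 1 h); 15 concentrations in triplicate.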

[17] = qHTS assay to identify small molecule antagonists of the androgen receptor (AR) signaling pathway using the MDA cell line in the presence of 0.5 nM R1881 - cell viability counter screen (AID 1259242); further: nearly all actives have a fitted effect of over 45% in size
Method in brief: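 Live-cell protease fluorescence, CellTiter-Fluor, 30 min at 37C. Cells: MDA-kb2, 3,000/well, preincubated 5 hr. Compounds plus 0.5 nM R1881 final, 16 hr, 37C, 0% CO2.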

[18] = qHTS assay to identify small molecule agonists or antagonists of the thyroid stimulating hormone receptor (TSHR) signaling pathway - wild type cell line counter screen (AID 1259384; calls by dose curve)
Method in brief: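 Wild-type Hek293 cells, 800/well, 18 h at 37C, then compound with Ro20-1724 for 30 min RT. cAMP by HTRF (cAMP-d2/anti-cAMP cryptate), 1 h RT, fluorescence read. 15 concentrations, triplicates.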

[19] = target: Estrogen receptor beta (Homo sapiens) (UniProt Q92731); assay: qHTS assay to identify small molecule antagonists of the estrogen receptor beta (ER-beta) signaling pathway (AID 1259378; active means well fitted inhibition curve with a large enough effect in the signal ratio in the repeat runs, not every such curve was filed as active; the % refers to the signal ratio)
Method in brief: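 ER-beta-UAS-bla HEK293T cells in 2% charcoal-stripped FBS medium treated with compound plus 1nM final 17-beta-estradiol for 16 hr at 37C. Beta-lactamase reporter read by FRET substrate fluorescence after 2 hours at room temperature.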

COP(=O)(OC)OC(Br)C(Cl)(Cl)Br (stereo not drawn)
Potency [1]: inactive
Potency [2]: 61.2 µM (active) and 61.1 µM (active)
Potency [3]: inactive
Potency [4]: inactive
Potency [5]: inactive
Potency [6]: inactive
Potency [7]: inactive
Potency [8]: inactive
Potency [9]: 12.2 µM (active)
Potency [10]: inactive
Potency [11]: inactive
Potency [12]: inactive
Potency [13]: inactive
Potency [14]: inactive
Potency [15]: inactive
Potency [16]: inactive

C[Si](Cn1cncn1)(c1ccc(F)cc1)c1ccc(F)cc1
Potency [1]: inactive
Potency [17]: inactive
Potency [4]: inactive
Potency [5]: inactive
Potency [6]: inactive
Potency [7]: inactive
Potency [8]: inactive
Potency [9]: 8.92 µM (active)
Potency [10]: inactive
Potency [11]: inactive
Potency [12]: inactive
Potency [14]: inactive
outcome [18]: inactive
Potency [16]: inactive

C=CCOC(=O)C(C)(C)OC(=O)c1cc(-n2c(=O)cc(C(F)(F)F)n(C)c2=O)ccc1Cl
Potency [1]: inactive
Potency [17]: inactive
Potency [4]: inactive
Potency [5]: inactive
Potency [6]: inactive
Potency [7]: inactive
Potency [8]: inactive
Potency [9]: inactive
Potency [10]: inactive
Potency [19]: inactive
Potency [11]: inactive
Potency [14]: inactive
Potency [15]: inactive

CCOC(=O)C1OC1(C)c1ccccc1 (stereo not drawn)
Potency [1]: inactive
Potency [17]: inactive
Potency [4]: inactive
Potency [5]: inactive
Potency [6]: inactive
Potency [7]: inactive
Potency [8]: inactive
Potency [9]: inactive
Potency [10]: inactive
Potency [19]: inactive
Potency [11]: inactive
Potency [12]: inactive
Potency [14]: inactive
outcome [18]: inactive
Potency [16]: inactive

O=C(O)c1cc(Cl)ccc1Cl
Potency [1]: inactive
Potency [17]: inactive
Potency [4]: inactive
Potency [5]: inactive
Potency [7]: inactive
Potency [8]: inactive
Potency [9]: inactive
Potency [10]: inactive
Potency [19]: inactive
Potency [11]: inactive
Potency [12]: inactive
Potency [14]: inactive

CCCC[P+](CC)(CCCC)CCCC (tested in a mixture with another compound)
Potency [1]: inactive
Potency [17]: inactive
Potency [4]: inactive
Potency [5]: inactive
Potency [7]: inactive
Potency [8]: inactive
Potency [9]: inactive
Potency [12]: inactive
Potency [14]: inactive
outcome [18]: inactive
Potency [16]: inactive

C=CCc1ccc(OC(=O)Cc2ccccc2)c(OC)c1
Potency [1]: inactive
Potency [17]: inactive
Potency [4]: inactive
Potency [5]: inactive
Potency [6]: inactive
Potency [7]: inactive
Potency [8]: inactive
Potency [9]: inactive
Potency [10]: inactive
Potency [19]: inactive
Potency [11]: inactive
Potency [12]: inactive
Potency [14]: inactive
outcome [18]: inactive

c1ccc2c(c1)-c1cccc3cccc-2c13
Potency [1]: inactive
Potency [17]: inactive
Potency [4]: inactive
Potency [5]: inactive
Potency [7]: inactive
Potency [8]: inactive
Potency [9]: inactive
Potency [10]: inactive
Potency [19]: inactive
Potency [11]: inactive
Potency [12]: inactive
Potency [14]: inactive
Potency [16]: inactive

Reference: PubChem BioAssay (Tox21)
